IL1B secr inh: qHTS for Inhibitors of Inflammasome Signaling: IL-1-beta AlphaLISA Primary Screen; AID 743279, 2014; activity change, % at 57.5 µM; THP-1 LPS/ATP IL-1B secretion, AlphaLISA, 16 h; hits give low values; 360,000 tested, 4.7% active; in the data active means activity change below about -50%; inconclusive means mostly about -30% to -49%
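Secreted IL-1B measured by AlphaLISA bead assay after 16 h compound exposure of THP-1 cells; compounds (final up to 57.5 uM) added 1 h before LPS (250 ng/mL) and ATP (1.25 mM) stimulation; lower signal means less secretion.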
LDHA block: qHTS assay for inhibitors of human lactate dehydrogenase | L-lactate dehydrogenase A chain (Homo sapiens), P00338 | purified LDHA, NADH/diaphorase-resazurin fluorescence; hits give low values | activity change, % (values are at about 110 or 230 µM) | 480,000 tested, 0.15% active | AID 1347041, 2019; in the data active means activity change below about -30%; inconclusive means mostly about -25% to -30%
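Human LDH5 (2 nM) was incubated with 0.06 mM NADH and 0.2 mM pyruvate for 5 min at room temperature in Tris pH 7.4. Remaining NADH was coupled through diaphorase/resazurin, and resorufin fluorescence was read at 0 and 20 min.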
DT40 TDP1 no CPT: qHTS for Inhibitors of human tyrosyl-DNA phosphodiesterase 1 (TDP1): qHTS in cells in absence of CPT. DT40 Tdp1-/- hTDP1 cells, no CPT, ATP luminescence, 48 h. Potency, µM (top dose mostly 46.2 µM), actives largely listed as inhibitors. 420,000 tested, 15% active; further: nearly all actives have a fitted effect of over 55% in size
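DT40 Tdp1-/-;hTDP1 cells, no CPT (DMSO vehicle only), 400 cells/well; compounds pin-transferred; ≥48 hr, 37 °C; CellTiter-Glo 30 min RT dark, luminescence read.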
TDP1 cell CPT: qHTS for Inhibitors of human tyrosyl-DNA phosphodiesterase 1 (TDP1): qHTS in cells in presence of CPT; chicken DT40 Tdp1-/-;hTDP1 cells + 20 nM CPT, ATP luminescence, 48 h; Potency, µM (highest dose often 46.2 µM), actives largely listed as inhibitors; AID 686979, 2013; 420,000 tested, 12% active; further: nearly all actives have a fitted effect of over 55% in size
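Chicken DT40 Tdp1-/- cells stably complemented with human TDP1 were seeded at 400 cells/well in medium containing 20 nM camptothecin, exposed to pin-transferred compounds, and grown at 37 °C for at least 48 hr. Viability was read as ATP luminescence.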
RORgamma inh: qHTS for inhibitors of ROR gamma transcriptional activity; 310,000 tested, 5.4% active; AID 2551, 2010; Potency, µM (titrated, usually from 53.6 µM), hits mostly inhibitors; Drosophila S2 Gal4-RORgamma UAS-luciferase reporter, 20 h; further: nearly all actives have a fitted effect of over 60% in size
Target sequence (P51450 whole entry, looked up, the tested form may be a part): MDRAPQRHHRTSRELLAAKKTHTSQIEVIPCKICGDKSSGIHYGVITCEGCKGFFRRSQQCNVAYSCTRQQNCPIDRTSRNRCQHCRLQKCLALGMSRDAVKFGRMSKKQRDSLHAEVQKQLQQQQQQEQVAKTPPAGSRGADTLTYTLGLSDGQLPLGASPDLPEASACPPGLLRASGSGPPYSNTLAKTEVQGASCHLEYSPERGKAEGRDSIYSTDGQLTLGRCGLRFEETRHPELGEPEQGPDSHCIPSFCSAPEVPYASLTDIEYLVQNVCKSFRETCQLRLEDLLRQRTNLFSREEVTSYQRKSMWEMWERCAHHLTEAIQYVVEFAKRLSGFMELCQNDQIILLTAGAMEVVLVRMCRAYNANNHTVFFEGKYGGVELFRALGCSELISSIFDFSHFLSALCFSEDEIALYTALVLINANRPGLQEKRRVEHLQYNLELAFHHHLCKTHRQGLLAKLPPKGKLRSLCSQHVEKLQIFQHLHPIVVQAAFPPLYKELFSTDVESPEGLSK
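Luciferase reporter read in Schneider cells carrying Gal4-RORγ (mouse) and UAS-Photinus luciferase; cells given compound 1 h before 700 uM copper sulfate induction, then incubated 20 h at ambient temperature.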
VP16 counter: VP16 counterscreen qHTS for inhibitors of ROR gamma transcriptional activity | Drosophila S2 Gal4-VP16 UAS-luciferase, luminescence, 20 h | Potency, µM (top dose mostly 53.6 µM), hits mostly inhibitors | 310,000 tested, 3.5% active | AID 2546, 2010;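 further: Gal4-VP16 expression switched on by copper sulfate through the metallothionein promoter; nearly all actives have a fitted effect of over 50% in size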
Of the large screens only hits and unclear results are named; the others gave an inactive call. The list is not random: actives were taken first. Their share in the collection is about 18%. Unless noted, the call rests on the fitted dose curve; in most records, active means well fitted curve in the direction sought with a large enough effect; inconclusive means small, poorly fitted or top-dose-only effect, or another doubt; inactive means no such curve, though single readings can be large; an effect the other way counts as inactive or inconclusive.

CC1(C(=O)Nc2ccc(Cl)c(C(F)(F)F)c2)Cc2c(-c3cccc(C(N)=O)c3)ccnc2O1 (stereo not drawn)	DT40 TDP1 no CPT 6.5µM, TDP1 cell CPT 10µM (no result: RORgamma inh, VP16 counter)
CSc1ccc(S(=O)(=O)NCCOc2ccccc2C)cc1	DT40 TDP1 no CPT inconclusive, TDP1 cell CPT 26µM, VP16 counter inconclusive
S=C(NCc1cccs1)Nc1ccccc1Cl	RORgamma inh 12.6µM, VP16 counter 14.1µM
COc1cccc(NC(=O)C2CCCN(c3ncnc4onc(C)c34)C2)c1 (stereo not drawn)	DT40 TDP1 no CPT 20.6µM, TDP1 cell CPT 20.6µM (no result: IL1B secr inh, RORgamma inh, VP16 counter)
COc1ccc(CCN(Cc2cc3cc(C)c(C)cc3nc2Cl)C(=O)C2CC2)cc1	DT40 TDP1 no CPT 21µM, TDP1 cell CPT 26µM
CC(C)NC(=O)c1ccc([N+](=O)[O-])cc1	none (no result: IL1B secr inh, DT40 TDP1 no CPT, TDP1 cell CPT, RORgamma inh, VP16 counter)
Cc1c(CCOC(=O)CC23CC4CC(CC(C4)C2)C3)sc[n+]1CC(=O)c1ccc(Br)cc1	IL1B secr inh -61, DT40 TDP1 no CPT 26µM, TDP1 cell CPT inconclusive
Cc1cccc(C(=O)N(Cc2ccc(C)o2)c2ccccn2)c1	none (no result: IL1B secr inh, DT40 TDP1 no CPT, TDP1 cell CPT, RORgamma inh, VP16 counter)
Cc1ccc(/C=C/C(=O)Nc2ccc([N+](=O)[O-])cc2)o1	DT40 TDP1 no CPT inconclusive, TDP1 cell CPT inconclusive
CCOC(=O)C1CN(S(=O)(=O)c2ccc(C)cc2)c2cc(S(=O)(=O)CC)ccc2O1 (stereo not drawn)	none
Cc1ccc(CCNC(=O)c2ccc3[nH]c(C)c(C)c3c2)cc1	TDP1 cell CPT inconclusive (no result: IL1B secr inh, RORgamma inh, VP16 counter)
Cc1c(C(=O)Nc2ccccc2)sc2nc(-c3ccccc3)cn12	IL1B secr inh inconclusive, DT40 TDP1 no CPT inconclusive, TDP1 cell CPT 18.4µM
O=C(CN1C(=O)NC2(CCCc3ccccc32)C1=O)Nc1cccc(S(=O)(=O)N2CCCCC2)c1 (stereo not drawn)	DT40 TDP1 no CPT 16µM, TDP1 cell CPT inconclusive, RORgamma inh inconclusive
CC(C)(C)c1ccc(C(=O)NCCC(=O)NC2CCCCCC2)cc1	none (no result: IL1B secr inh, DT40 TDP1 no CPT, TDP1 cell CPT, RORgamma inh, VP16 counter)
O=[N+]([O-])c1cccc(S(=O)(=O)NCc2ccncc2)c1	DT40 TDP1 no CPT 2.3µM, TDP1 cell CPT 2.3µM, VP16 counter 10µM
Cc1ccc(/C=N/NC(=O)c2cc3c(ccc4ccccc43)o2)o1	IL1B secr inh -61, DT40 TDP1 no CPT inconclusive, TDP1 cell CPT inconclusive (no result: RORgamma inh, VP16 counter)
CC(Sc1nc2cc(S(=O)(=O)N3CCCCC3)ccc2o1)C(=O)Nc1ccc(F)cc1Cl (stereo not drawn)	none (no result: IL1B secr inh, DT40 TDP1 no CPT, TDP1 cell CPT, RORgamma inh, VP16 counter)
O=C(Nc1ccccc1)c1cc2cc(Br)ccc2oc1=O	none (no result: IL1B secr inh, DT40 TDP1 no CPT, TDP1 cell CPT, RORgamma inh, VP16 counter)
Fc1ccc(Br)cc1CNc1ccccc1	none (no result: IL1B secr inh, DT40 TDP1 no CPT, TDP1 cell CPT, RORgamma inh, VP16 counter)
CNc1nc(SCC(=O)Nc2cc(C)on2)nc2ccccc12	none (no result: IL1B secr inh, DT40 TDP1 no CPT, TDP1 cell CPT, RORgamma inh, VP16 counter)
Cn1cccc1C1C=C(c2ccc(C(C)(C)C)cc2)Nc2ncnn21 (stereo not drawn)	DT40 TDP1 no CPT 23µM, TDP1 cell CPT inconclusive (no result: RORgamma inh, VP16 counter)
Cc1noc(C)c1COc1cccc(C(=O)N[C@@H](Cc2ccccc2)c2nc3ccccc3[nH]2)c1	none (no result: IL1B secr inh, DT40 TDP1 no CPT, TDP1 cell CPT, RORgamma inh, VP16 counter)
COc1ccc(CN2CCN(c3ncnc4sc5c(c34)CC(C)CC5)CC2)cc1F (stereo not drawn)	DT40 TDP1 no CPT 6.5µM, TDP1 cell CPT 15µM (no result: IL1B secr inh, RORgamma inh, VP16 counter)
Cc1ccccc1-c1nc(CN2CCC(C(=O)NCc3cccnc3)CC2)c(C)o1	none
O=S(=O)(Nc1ccc(-c2cn3ccsc3n2)cc1)c1cccs1	none (no result: IL1B secr inh, DT40 TDP1 no CPT, TDP1 cell CPT, RORgamma inh, VP16 counter)
COC(=O)c1c(C)[nH]c(C(=O)NCCc2ccc(Cl)cc2)c1C	none (no result: IL1B secr inh, DT40 TDP1 no CPT, TDP1 cell CPT, RORgamma inh, VP16 counter)
Cc1csc(NC(=O)CSc2nc(C(C)C)nc3c2c(=O)n(C)c(=O)n3C)n1	DT40 TDP1 no CPT 4.6µM, TDP1 cell CPT 10µM, RORgamma inh inconclusive, VP16 counter inconclusive
Cc1ccc(-c2[nH]ncc2C(=O)c2cccc(F)c2)c(O)c1	DT40 TDP1 no CPT 14.6µM, TDP1 cell CPT inconclusive
Cc1ccc(NC(=O)C(NC2CCCc3ccccc32)c2ccccc2)c([N+](=O)[O-])c1 (stereo not drawn)	DT40 TDP1 no CPT 23.1µM, TDP1 cell CPT inconclusive

Assay outcomes: PubChem BioAssay, National Center for Advancing Translational Sciences (NCATS)
